Laboratory results: PubChem BioAssay (EPA / NIEHS)
Active and inactive are the calls of the source. Rule for the calls: active = hit-call score of the fitted dose curve at least 0.9, where 1 is the maximum; inactive = score below 0.9.

How the values were obtained:
[1] = read-out: Monokine induced gamma interferon (MIG), CXCL9 (gene 4283); test: BSK_3C_MIG: BioMAP Diversity Plus: 3C Assay for Monokine induced gamma interferon (MIG) Biomarker Activity (AID 2283021); settings: primary human endothelial cells (HUVEC); actives raise or lower the signal;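 for AC50: MIG protein level measured by immunoassay in the treated endothelial cultures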
Procedure, shortened: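 After 24 h of treatment, human umbilical vein endothelial cultures (3C system) had their MIG biomarker level determined by ELISA, with DMSO serving as negative control.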

[2] = BSK_3C_SRB: Viability Assessment in the BioMAP Diversity Plus: 3C Assay (AID 2283023); settings: primary human endothelial cells (HUVEC);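 note: fitted both ways against DMSO so a hit may be signal rise or drop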
Procedure, shortened: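 Human umbilical vein endothelial cells in the 3C system, treated 24 h. Total protein measured by 0.1% sulforhodamine B staining after 10% TCA fixation, read at 560 nm; bidirectional fit versus DMSO.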

[3] = read-out: Matrix Metallopeptidase 1 (MMP1), MMP1 (gene 4312); test: BSK_BE3C_MMP1: BioMAP Diversity Plus: BE3C Assay for Matrix Metallopeptidase 1 (MMP1) Biomarker Activity (AID 2283024); settings: primary human bronchial epithelial cells; actives raise or lower the signal
Procedure, shortened: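 Dose cells, wait 24 h, run MMP1 ELISA; cells are human bronchial epithelial primaries. Both increases and decreases relative to DMSO counted.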

[4] = BSK_3C_Vis: BioMAP Diversity Plus: 3C Assay for Morphology Visualization (AID 2283025); settings: primary human endothelial cells (HUVEC);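 note: fitted both ways so gain or loss versus DMSO counts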;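 for AC50: light microscopy image of cell morphology used as background control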
Procedure, shortened: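 Endothelial cells from human umbilical vein were treated with test chemicals for 24 h and inspected by light microscopy for changes in cell conformation.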

[5] = BSK_BE3C_SRB: Viability Assessment in the BioMAP Diversity Plus: BE3C Assay (AID 2283028); settings: primary human bronchial epithelial cells;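 for AC50: fitted both ways so AC50 may mark signal gain or loss versus DMSO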
Procedure, shortened: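 Human bronchial epithelial primary cells in confluent culture, 24 h after chemical dosing; total protein by 0.1% SRB staining after 10% TCA fixation, read at 560 nm. Bidirectional fitting versus DMSO baseline.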

[6] = read-out: Thrombomodulin, THBD (gene 7056); test: BSK_3C_Thrombomodulin: BioMAP Diversity Plus: 3C Assay for Thrombomodulin Biomarker Activity (AID 2283029); settings: primary human endothelial cells (HUVEC); actives raise or lower the signal
Procedure, shortened: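 Thrombomodulin ELISA, human primary HUVEC, 24 h post-dose; data fitted in both directions relative to DMSO.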

[7] = read-out: Urokinase-type plasminogen activator receptor (uPAR), PLAUR (gene 5329); test: BSK_4H_uPAR: BioMAP Diversity Plus: 4H Assay for Urokinase-type plasminogen activator receptor (uPAR) Biomarker Activity (AID 2283030); settings: primary human endothelial cells (HUVEC); actives raise or lower the signal
Procedure, shortened: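 Human umbilical vein endothelial cells in the 4H system, 24 h after chemical dosing. Cell-surface uPAR measured by ELISA, fitted in both directions versus DMSO; cytotoxicity checked by SRB total protein in parallel cultures.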

[8] = read-out: Vascular endothelial growth factor receptor 2 (Homo sapiens) (UniProt P35968); test: BSK_4H_VEGFRII: BioMAP Diversity Plus: 4H Assay for Vascular endothelial growth factor receptor 2 (VEGFR2) Biomarker Activity (AID 2283031); settings: primary human endothelial cells (HUVEC); actives raise or lower the signal;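 for AC50: cell-surface VEGFR2 protein level quantified by ELISA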
Procedure, shortened: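 Primary human umbilical vein endothelial cells (4H system), 24 h exposure; cell-surface VEGFR2 measured by ELISA. Bidirectional fitting versus DMSO; cytotoxicity checked in parallel by SRB total-protein staining.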

[9] = read-out: Vascular cell adhesion molecule 1 (VCAM1), VCAM1 (gene 7412); test: BSK_4H_VCAM1: BioMAP Diversity Plus: 4H Assay for Vascular cell adhesion molecule 1 (VCAM1) Biomarker Activity (AID 2283033); settings: primary human endothelial cells (HUVEC); actives raise or lower the signal
Procedure, shortened: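 Endpoint derived from bidirectional fitting against DMSO controls of VCAM-1 ELISA signal in umbilical vein endothelial cells sampled at 24 h following treatment.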

[10] = read-out: Interferon-gamma inducible Protein 10 (IP10), CXCL10 (gene 3627); test: BSK_BE3C_IP10: BioMAP Diversity Plus: BE3C Assay for Interferon-gamma inducible Protein 10 (IP10) Biomarker Activity (AID 2283034); settings: primary human bronchial epithelial cells; actives raise or lower the signal
Procedure, shortened: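 Using primary human bronchial epithelial cultures, the assay captures IP-10 by ELISA one day (24 h) after exposure. Parallel SRB staining of total protein flags overt cytotoxicity. Fits run bidirectionally relative to DMSO.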

[11] = read-out: Monokine induced gamma interferon (MIG), CXCL9 (gene 4283); test: BSK_BE3C_MIG: BioMAP Diversity Plus: BE3C Assay for Monokine induced gamma interferon (MIG) Biomarker Activity (AID 2283035); settings: primary human bronchial epithelial cells; actives raise or lower the signal
Procedure, shortened: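 MIG level was determined by ELISA after 24 h chemical treatment of primary human bronchial epithelial cells. Values were fitted bidirectionally with DMSO as the negative control and activity baseline.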

[12] = read-out: Transforming growth factor beta 1 (TGFb1), TGFB1 (gene 7040); test: BSK_BE3C_TGFb1: BioMAP Diversity Plus: BE3C Assay for Transforming growth factor beta 1 (TGFb1) Biomarker Activity (AID 2283036); settings: primary human bronchial epithelial cells; actives raise or lower the signal
Procedure, shortened: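 In this human primary bronchial epithelial system, an ELISA quantified TGF-b1 one day after dosing. Endpoint changes in either direction were fitted relative to DMSO.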

[13] = read-out: Plasminogen activator inhibitor-1 (PAI1), SERPINE1 (gene 5054); test: BSK_BE3C_PAI1: BioMAP Diversity Plus: BE3C Assay for Plasminogen activator inhibitor-1 (PAI1) Biomarker Activity (AID 2283037); settings: primary human bronchial epithelial cells; actives raise or lower the signal
Procedure, shortened: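 PAI-1 biomarker levels in treated human bronchial epithelial cells are determined by ELISA at 24 h. Both increases and decreases relative to DMSO are fitted.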

[14] = read-out: urokinase plasminogen activator (uPA), PLAU (gene 5328); test: BSK_BE3C_uPA: BioMAP Diversity Plus: BE3C Assay for urokinase plasminogen activator (uPA) Biomarker Activity (AID 2283038); settings: primary human bronchial epithelial cells; actives raise or lower the signal
Procedure, shortened: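 Primary human bronchial epithelial cells, uPA measured by ELISA 24 h after dosing. Bidirectional change relative to DMSO; cytotoxicity checked in parallel cultures by sulforhodamine B total-protein staining.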

[15] = read-out: Urokinase-type plasminogen activator receptor (uPAR), PLAUR (gene 5329); test: BSK_BE3C_uPAR: BioMAP Diversity Plus: BE3C Assay for Urokinase-type plasminogen activator receptor (uPAR) Biomarker Activity (AID 2283039); settings: primary human bronchial epithelial cells; actives raise or lower the signal
Procedure, shortened: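 A uPAR ELISA serves as the readout, taken 24 h after treating primary human bronchial epithelial cells. Responses in either direction are fitted against DMSO, which defines baseline activity.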

[16] = read-out: Interleukin-6 (IL6), IL6 (gene 3569); test: BSK_CASM3C_IL6: BioMAP Diversity Plus: CASM3C Assay for Interleukin-6 (IL6) Biomarker Activity for (AID 2283040); settings: primary human coronary artery smooth muscle cells; actives raise or lower the signal
[17] = BSK_4H_SRB: Viability Assessment in the BioMAP Diversity Plus: 4H Assay (AID 2283027); settings: primary human endothelial cells (HUVEC);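 note: cells exposed to compound for 24 h before staining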;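 for AC50: curves fitted both ways versus DMSO so AC50 may be loss or gain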
Procedure, shortened: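 Absorbance at 560 nm of SRB-stained total protein served as the viability read-out in confluent primary human umbilical vein endothelium 24 h after chemical treatment. Curves were fitted bidirectionally against DMSO as negative control.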

[18] = read-out: Pselectin, SELP (gene 6403); test: BSK_4H_Pselectin: BioMAP Diversity Plus: 4H Assay for Pselectin Biomarker Activity (AID 2283026); settings: primary human endothelial cells (HUVEC); actives raise or lower the signal
Procedure, shortened: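 Human vascular endothelium from umbilical vein; P-selectin measured by ELISA at 24 h post-dose, with cytotoxicity checked by sulforhodamine B total-protein staining in parallel cultures (0.1% SRB after 10% TCA fixation, read at 560 nm).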

[19] = read-out: Human Leukocyte Antigen - DR isotype (HLADR), HLA-DRA (gene 3122); test: BSK_BE3C_HLADR: BioMAP Diversity Plus: BE3C Assay for Human Leukocyte Antigen - DR isotype (HLADR) Biomarker Activity (AID 2283032); settings: primary human bronchial epithelial cells; actives raise or lower the signal
Procedure, shortened: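 Signal came from an ELISA for HLA-DR in human bronchial epithelial primary cells harvested 24 h after treatment; gain- and loss-of-signal fitting used DMSO controls as reference.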

Measured: AC50

COC(=O)Nc1nc2ccccc2[nH]1
active: [2] 8.51 µM | [4] 9.8 µM | [7] 8.56 µM
not listed: [17] | [18] | [19]
inactive: all other assays above

CCCCOC(=O)c1ccccc1C(=O)OCc1ccccc1
not listed: [17] | [18] | [19]
inactive: all other assays above

c1ccc2c(c1)oc1ccccc12
not listed: [18] | [19]
inactive: all other assays above

Nc1cc(Cl)cc(C(=O)O)c1Cl
not listed: [17]
inactive: all other assays above

CCN(CC)CCO
not listed: [17] | [18]
inactive: all other assays above

C=CCc1ccc2c(c1)OCO2
not listed: [18] | [19]
inactive: all other assays above

CC(C)(C)OOC(C)(C)CCC(C)(C)OOC(C)(C)C
not listed: [18] | [19]
inactive: all other assays above

ClC1=C(Cl)C2(Cl)C3C(Cl)C=CC3C1(Cl)C2(Cl)Cl (stereo not given)
inactive: [3] | [5] | [6] | [14] | [15]
active: [1] 35.7 µM | [2] 28.7 µM | [4] 37.3 µM | [7] 34.7 µM | [8] 20 µM | [19] 26.2 µM | [9] 32.4 µM | [10] 32.3 µM | [11] 31.3 µM | [12] 20 µM | [13] 35 µM | [16] 27.2 µM

Cc1cccc(N)c1N
active: [9] 13.6 µM
not listed: [18] | [19]
inactive: all other assays above

CN(C)[C@@H]1C(=O)C(C(N)=O)=C(O)[C@@]2(O)C(=O)C3=C(O)c4c(O)cccc4[C@@](C)(O)[C@H]3C[C@@H]12
not listed: [19]
inactive: all other assays above

O=C(Oc1ccc(Br)cc1)N1CCN2CCC1CC2
not listed: [17] | [19]
inactive: all other assays above

COc1cc(C=O)cc2c1[C@H](COC(N)=O)[C@]1(OC(C)=O)ON2C[C@H]2[C@@H]1N2C(C)=O
inactive: [6]
active: [1] 29.2 µM | [2] 6.86 µM | [3] 3.3 µM | [4] 10.3 µM | [17] 3.17 µM | [5] 6.31 µM | [7] 1.14 µM | [8] 4.42 µM | [9] 13.4 µM | [10] 2.72 µM | [11] 9.98 µM | [12] 4.63 µM | [13] 1.99 µM | [14] 7.92 µM | [15] 6.18 µM | [16] 6.63 µM

C[N+](C)(C)CC1CO1 (stereo not given)
not listed: [18]
inactive: all other assays above

CC(C)(O)c1cnn2c(-c3ccc(F)c(-c4c(F)cccc4C#N)c3)cnc2n1
inactive: [1] | [3] | [7] | [8] | [9] | [16]
active: [2] 30.4 µM | [4] 37.5 µM | [18] 36.2 µM | [5] 29.6 µM | [6] 22.7 µM | [19] 36.5 µM | [10] 31.7 µM | [11] 36.9 µM | [12] 31.4 µM | [13] 32.1 µM | [14] 30.2 µM | [15] 36.5 µM

CN(C)C(=O)Nc1ccc(Cl)cc1
not listed: [18]
inactive: all other assays above

CCN(CC)N=O
not listed: [17] | [18]
inactive: all other assays above

N#CC(Br)Br
not listed: [17]
inactive: all other assays above

Nc1ccc(Oc2ccc(N)cc2)cc1
not listed: [17] | [19]
inactive: all other assays above

CCCCCCCCCCCCCN1CC(C)OC(C)C1 (stereo not given)
not listed: [18] | [19]
inactive: all other assays above

CCC(C)c1ccc(O)cc1 (stereo not given)
not listed: [17] | [19]
inactive: all other assays above

CCCCCOC(=O)c1ccccc1C(=O)OCCCCC
active: [2] 32.2 µM | [4] 39 µM | [18] 20 µM | [9] 18.5 µM
not listed: [19]
inactive: all other assays above

C[C@]12C=CC3=C4CCC(=O)C=C4CC[C@H]3[C@@H]1CC[C@@H]2O
active: [2] 7.77 µM | [3] 10.2 µM | [4] 7.2 µM | [7] 16 µM | [10] 29.2 µM | [16] 13 µM
not listed: [17] | [19]
inactive: all other assays above

[O-][Cl+]O
not listed: [8] | [17] | [18]
inactive: all other assays above

CCCCCCCCOC(=O)c1ccc(C(=O)OCCCCCCCC)c(C(=O)OCCCCCCCC)c1
not listed: [18]
inactive: all other assays above

O=P(OCCCl)(OCCCl)OCCCl
not listed: [19]
inactive: all other assays above

ClCCOCCCl
not listed: [17]
inactive: all other assays above

Cn1cc(-c2ccccc2)c(=O)c(-c2cccc(C(F)(F)F)c2)c1
not listed: [17]
inactive: all other assays above

CC(C)COC(=O)c1ccccc1C(=O)OCC(C)C
active: [2] 31.5 µM | [9] 14.1 µM
not listed: [19]
inactive: all other assays above
